The text below walks through data of PubChem BioAssay AID1256 (The Scripps Research Institute Molecular Screening Center, 2008).

The list shows a part of the results. A number with no mark means an inactive call. Activity calls are given as the source filed them. No stated cut-off is given here; in the data, active means inhibition above about 20%; inactive means the rest.

The target of this test is Neuropeptide Y receptor type 1 (Homo sapiens) (UniProt P25929). In words: NPY-Y1 receptor antagonists, selectivity check, counter-screen for NPY-Y2 antagonist project, cell-based (AID 1256).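 Further: cells challenged with NPY then isoproterenol with cAMP sensed through a CNG channel.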 As to conditions: cell-based NPY-Y1 antagonism counterscreen; at 3.6 µM; active compounds read high. On the technique in general: A counterscreen serves to expose hits that act by an unwanted route or on another target.
Neuropeptide Y receptor type 1 (Homo sapiens), sequence (P25929 whole entry, looked up): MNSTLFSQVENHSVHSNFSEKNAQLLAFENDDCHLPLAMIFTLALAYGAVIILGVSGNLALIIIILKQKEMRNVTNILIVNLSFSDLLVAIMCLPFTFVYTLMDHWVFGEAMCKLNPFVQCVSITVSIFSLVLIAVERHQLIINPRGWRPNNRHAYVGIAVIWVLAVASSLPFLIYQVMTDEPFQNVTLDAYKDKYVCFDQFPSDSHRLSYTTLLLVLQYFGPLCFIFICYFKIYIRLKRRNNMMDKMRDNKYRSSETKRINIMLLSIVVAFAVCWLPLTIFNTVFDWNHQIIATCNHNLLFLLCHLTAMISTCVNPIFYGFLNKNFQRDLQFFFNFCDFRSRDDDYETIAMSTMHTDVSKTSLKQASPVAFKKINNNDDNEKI
On to `COc1ccc(-c2nc3ccccc3n2CCC(C)C)cc1OC`, for which the inhibition (in general, the drop in the measured response relative to a control, in per cent) was 8.19%.

Turning to `CN(C)Cc1ccc(F)cc1Sc1cc(Cl)ccc1Cl`, the inhibition is 11.3%.

On to `COc1ccc(/C(N)=N/OC(=O)CCCc2ccccc2)cc1`, for which the inhibition was 6.54%.

As for `N=c1n(Cc2ccc(Cl)cc2)c2ccccc2n1CC(O)c1ccco1` (stereo not drawn), the inhibition was 13.8%.

With `C=CCNCCCCOc1ccccc1`, the inhibition is -1.26%.

Turning to `Cc1ccccc1N1CCN(CCCOc2ccc3c(C)cc(=O)oc3c2)CC1`, the inhibition is 19.3%.

With `Cc1ccc(CCC(=O)Nc2ncc(Cc3cc(Cl)ccc3Cl)s2)o1`, the inhibition is 18.8%.

Take `Cc1ccccc1OC(=O)Cn1c(C(F)(F)F)nc2ccccc21`: the inhibition is 7.05%.

For the molecule `COc1cccc(-c2ccc(C#N)c(SCC(=O)NCCc3ccc(Cl)cc3)n2)c1`, the inhibition is 9.97%.

Consider `CCCCC(O)(CCCC)C(=O)NN(C(=O)CCl)c1ccccc1`, for which the inhibition is 7.18%.

Regarding `COC(=O)c1ccc(CSc2nc3cc(Cl)ccc3o2)cc1`, the inhibition was 11.2%.

For `N#Cc1ccc(C(c2nnnn2CCc2ccccc2)N2CCCCCC2)cc1` (stereo not drawn), the inhibition is 7.96%.

`Cc1ccc(NC(=O)CN2CCC3(O)CCCCC3C2c2ccc3c(c2)OCO3)c(C)c1` (stereo not drawn): the inhibition was 5.96%.

Consider `COc1ccc(-c2noc(COc3ccc(Cl)c(C)c3)n2)cc1`, for which the inhibition was 13.3%.

With `CC12CN(Cc3ccccc3)CC(C)(CN(Cc3ccccc3)C1)C2=NO`, the inhibition was 13.2%.

Consider `Cc1ccc(S(=O)(=O)N(Cc2ccc(Cl)cc2)c2ccccc2C(=O)NCc2cccnc2)cc1`, for which the inhibition was 28.4% (active).

Regarding `O=S(=O)(Cc1cc(Sc2ccccc2)nc(-c2ccccc2)n1)c1ccccc1`, the inhibition is 11.8%.

`CCCc1nc(SCC(=O)Nc2ccccc2OC)c2c(=O)n(C)c(=O)n(C)c2n1`: the inhibition was 20.6% (active).
